# According to PubChem BioAssay AID1159580 (chemical genetic matrix, 2015):
# About 2,000 (36%) of roughly 5,500 compounds were called active. About 18% were inconclusive and are not listed. The list shows a part of the results. A number with no mark means an inactive call. Rule as the data show it: active = normalized growth mostly below about 0.91 (no sharp cut-off); inconclusive = no clear call, values can overlap the other calls; inactive = mostly above about 0.92.
# Assay: chemical genetic growth profiling, strain panel (AID 1159580);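 also: tested at 20 µM; growth read once vehicle control cultures reached saturation at 30 °C; 1 = growth at the plate median or of vehicle wells; lower values mean less growth of the strain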
# Conditions: S. cerevisiae deletion strains, growth OD
# [1] = locus YBR021W, strain FUR4, active compounds read low
# [2] = locus YBR229C, strain ROT2, active compounds read low
# [3] = locus YCL029C, strain bik1, active compounds read low
# [4] = locus YDL035C, strain GPR1, active compounds read low
# [5] = locus YDL074C, strain BRE1, active compounds read low
# [6] = locus YDL101C, strain DUN1, active compounds read low
# [7] = locus YDL185W, strain tfp1, active compounds read low
# [8] = locus YDL192W, strain arf1, active compounds read low
# [9] = locus YDR101C, strain arx1, active compounds read low
# [10] = locus YDR162C, strain NBP2, active compounds read low
# [11] = locus YDR318W, strain mcm21, active compounds read low
# [12] = locus YDR388W, active compounds read low
# [13] = locus YDR502C, strain sam2, active compounds read low
# [14] = locus YEL061C, strain CIN8, active compounds read low
# [15] = locus YER110C, active compounds read low
# [16] = locus YER155C, strain BEM2, active compounds read low
# [17] = locus YER167W, strain BCK2, active compounds read low
# [18] = locus YGL078C, strain dbp3, active compounds read low
# [19] = locus YGL086W, strain mad1, active compounds read low
# [20] = locus YGL248W, strain PDE1, active compounds read low
# [21] = locus YGR078C, strain PAC10, active compounds read low
# [22] = locus YGR135W, strain pre9, active compounds read low
# [23] = locus YGR252W, strain gcn5, active compounds read low
# [24] = locus YHR030C, strain SLT2, active compounds read low
# [25] = locus YHR079C, strain IRE1 (second series), active compounds read low
# [26] = locus YHR094C, strain hxt1, active compounds read low
# [27] = locus YHR129C, strain ARP1, active compounds read low
# [28] = locus YHR200W, strain rpn10, active compounds read low
# [29] = locus YIL066C, strain RNR3, active compounds read low
# [30] = locus YIL073C, strain SPO22, active compounds read low
# [31] = locus YIL125W, strain kgd1, active compounds read low
# [32] = locus YIR030C, strain dcg1, active compounds read low
# [33] = locus YJL095W, strain BCK1, active compounds read low
# [34] = locus YJL134W, strain LCB3, active compounds read low
# [35] = locus YJL168C, strain set2, active compounds read low
# [36] = locus YJL187C, strain SWE1 (second series), active compounds read low
# [37] = locus YJR043C, strain POL32, active compounds read low
# [38] = locus YJR075W, strain HOC1, active compounds read low
# [39] = locus YKL009W, strain mrt4, active compounds read low
# [40] = locus YKL068W, active compounds read low
# [41] = locus YKL085W, strain MDH1 (second series), active compounds read low
# [42] = locus YKL085W, strain MDH1, active compounds read low
# [43] = locus YKR001C, strain vps1, active compounds read low
# [44] = locus YLR039C, strain RIC1, active compounds read low
# [45] = locus YLR058C, strain SHM2, active compounds read low
# [46] = locus YLR102C, strain apc9, active compounds read low
# [47] = locus YLR262C, strain YPT6, active compounds read low
# [48] = locus YLR268W, strain sec22, active compounds read low
# [49] = locus YLR330W, strain CHS5, active compounds read low
# [50] = locus YLR342W, strain FKS1 (second series), active compounds read low
# [51] = locus YLR371W, strain rom2, active compounds read low
# [52] = locus YLR418C, strain cdc73, active compounds read low
# [53] = locus YML016C, strain PPZ1, active compounds read low
# [54] = locus YML032C, strain rad52, active compounds read low
# [55] = locus YML124C, strain tub3, active compounds read low
# [56] = locus YMR078C, strain ctf18, active compounds read low
# [57] = locus YMR223W, strain ubp8, active compounds read low
# [58] = locus YMR307W, strain GAS1, active compounds read low
# [59] = locus YNL067W, strain RPL9B, active compounds read low
# [60] = locus YNL128W, strain TEP1, active compounds read low
# [61] = locus YNL233W, strain BNI4, active compounds read low
# [62] = locus YNL250W, strain rad50, active compounds read low
# [63] = locus YNL271C, strain bni1, active compounds read low
# [64] = locus YNL298W, strain CLA4, active compounds read low
# [65] = locus YNL307C, strain MCK1, active compounds read low
# [66] = locus YNL322C, strain KRE1, active compounds read low
# [67] = locus YNR052C, strain pop2, active compounds read low
# [68] = locus YOL147C, strain pex11, active compounds read low
# [69] = locus YOR061W, strain CKA2, active compounds read low
# [70] = locus YOR069W, strain VPS5, active compounds read low
# [71] = locus YOR136W, strain idh2, active compounds read low
# [72] = locus YOR144C, strain elg1, active compounds read low
# [73] = locus YOR184W, strain ser1, active compounds read low
# [74] = locus YOR316C, strain cot1, active compounds read low
# [75] = locus YPR119W, strain clb2, active compounds read low
# [76] = locus YPR141C, strain kar3, active compounds read low
# [77] = locus YPR163C, strain tif3, active compounds read low
# [78] = locus YPR167C, strain met16, active compounds read low
# [79] = strain wtn01, active compounds read low
smiles,measurement,setting,value
CC(C)C1COc2cc3oc(=O)ccc3cc2O1 (stereo not given),normalized growth,[1],0.0979 (active)
same,normalized growth,[2],0.837 (active)
same,normalized growth,[3],0.616 (active)
same,normalized growth,[4],0.389 (active)
same,normalized growth,[5],0.287 (active)
same,normalized growth,[6],0.293 (active)
same,normalized growth,[7],0.874 (active)
same,normalized growth,[8],0.0841 (active)
same,normalized growth,[9],0.714 (active)
same,normalized growth,[10],0.0569 (active)
same,normalized growth,[11],0.546 (active)
same,normalized growth,[12],0.241 (active)
same,normalized growth,[13],0.289 (active)
same,normalized growth,[14],0.17 (active)
same,normalized growth,[15],0.698 (active)
same,normalized growth,[16],0.592 (active)
same,normalized growth,[17],0.503 (active)
same,normalized growth,[18],0.976
same,normalized growth,[19],0.589 (active)
same,normalized growth,[20],0.257 (active)
same,normalized growth,[21],0.191 (active)
same,normalized growth,[22],0.366 (active)
same,normalized growth,[23],0.209 (active)
same,normalized growth,[24],0.0511 (active)
same,normalized growth,[25],0.89 (active)
same,normalized growth,[26],0.92 (active)
same,normalized growth,[27],0.396 (active)
same,normalized growth,[28],0.433 (active)
same,normalized growth,[29],0.223 (active)
same,normalized growth,[30],0.122 (active)
same,normalized growth,[31],0.958
same,normalized growth,[32],0.701 (active)
same,normalized growth,[33],0.0654 (active)
same,normalized growth,[34],0.906 (active)
same,normalized growth,[35],0.834 (active)
same,normalized growth,[36],0.497 (active)
same,normalized growth,[37],0.218 (active)
same,normalized growth,[38],0.688 (active)
same,normalized growth,[39],0.916
same,normalized growth,[40],0.964
same,normalized growth,[41],0.945
same,normalized growth,[42],0.945
same,normalized growth,[43],0.0786 (active)
same,normalized growth,[44],0.106 (active)
same,normalized growth,[45],0.466 (active)
same,normalized growth,[46],0.887 (active)
same,normalized growth,[47],0.148 (active)
same,normalized growth,[48],0.443 (active)
same,normalized growth,[49],0.0515 (active)
same,normalized growth,[50],0.0669 (active)
same,normalized growth,[51],0.0882 (active)
same,normalized growth,[52],0.125 (active)
same,normalized growth,[53],0.381 (active)
same,normalized growth,[54],0.639 (active)
same,normalized growth,[55],0.738 (active)
same,normalized growth,[56],0.792 (active)
same,normalized growth,[57],0.44 (active)
same,normalized growth,[58],0.196 (active)
same,normalized growth,[59],0.711 (active)
same,normalized growth,[60],0.348 (active)
same,normalized growth,[61],0.285 (active)
same,normalized growth,[62],0.989
same,normalized growth,[63],0.728 (active)
same,normalized growth,[64],0.754 (active)
same,normalized growth,[65],0.157 (active)
same,normalized growth,[66],0.0872 (active)
same,normalized growth,[67],0.145 (active)
same,normalized growth,"locus YOL006C, strain TOP1, active compounds read low",0.152 (active)
same,normalized growth,"locus YOL012C, strain htz1",0.681
same,normalized growth,[68],0.66 (active)
same,normalized growth,[69],0.101 (active)
same,normalized growth,[70],0.519 (active)
same,normalized growth,[71],0.842 (active)
same,normalized growth,[72],0.843 (active)
same,normalized growth,[73],0.262 (active)
same,normalized growth,[74],0.875 (active)
same,normalized growth,[75],0.336 (active)
same,normalized growth,[76],0.959
same,normalized growth,[77],0.703 (active)
same,normalized growth,[78],0.636 (active)
same,normalized growth,[79],0.394 (active)
CC(C)(O)[C@@H]1Cc2cc3ccc(=O)oc3cc2O1,normalized growth,[1],1.03
same,normalized growth,[2],1
same,normalized growth,[3],1.01
same,normalized growth,[4],1.02
same,normalized growth,[5],1.04
same,normalized growth,[6],1.01
same,normalized growth,"locus YDL134C, strain PPH21, active compounds read low",1
same,normalized growth,[7],1.02
same,normalized growth,[8],1.03
same,normalized growth,[9],1
same,normalized growth,"locus YDR150W, strain NUM1, active compounds read low",1
same,normalized growth,[10],0.989
same,normalized growth,[11],1.01
same,normalized growth,[12],1.01
same,normalized growth,[13],1.04
same,normalized growth,[14],1
same,normalized growth,[15],1.01
same,normalized growth,[16],1
same,normalized growth,[17],1.02
same,normalized growth,[18],1.01
same,normalized growth,[19],1.03
same,normalized growth,[20],1.01
same,normalized growth,[21],1
same,normalized growth,[22],0.996
same,normalized growth,"locus YGR229C, strain SMI1, active compounds read low",1.04
same,normalized growth,[23],0.991
same,normalized growth,[24],1.01
same,normalized growth,[25],1
same,normalized growth,[26],1.01
same,normalized growth,[27],1.01
same,normalized growth,[28],1.03
same,normalized growth,[29],1.01
same,normalized growth,[30],1.02
same,normalized growth,[31],1.02
same,normalized growth,[32],1.02
same,normalized growth,[33],1.03
same,normalized growth,[34],1.02
same,normalized growth,[35],1.03
same,normalized growth,[36],1.01
same,normalized growth,[37],1.01
same,normalized growth,[38],1.01
same,normalized growth,[39],1.01
same,normalized growth,[40],1.02
same,normalized growth,[41],1
same,normalized growth,[42],1
same,normalized growth,[43],1.01
same,normalized growth,[44],1.01
same,normalized growth,[45],1.01
same,normalized growth,[46],1.02
same,normalized growth,[47],0.995
same,normalized growth,[48],1.03
same,normalized growth,[49],1.01
same,normalized growth,[50],1.07
same,normalized growth,[51],1.02
same,normalized growth,[52],0.989
same,normalized growth,[53],1.01
same,normalized growth,[54],1.02
same,normalized growth,[55],1.02
same,normalized growth,[56],1.03
same,normalized growth,[57],0.997
same,normalized growth,[58],1.1
same,normalized growth,[59],0.999
same,normalized growth,[60],1.02
same,normalized growth,[61],1.02
same,normalized growth,[62],1
same,normalized growth,[63],1
same,normalized growth,[64],1.01
same,normalized growth,[65],1.03
same,normalized growth,[66],1.01
same,normalized growth,[67],1.01
same,normalized growth,"locus YOL012C, strain htz1",1.44
same,normalized growth,[68],1.01
same,normalized growth,[69],1.01
same,normalized growth,[70],1.01
same,normalized growth,[71],1.02
same,normalized growth,[72],1
same,normalized growth,[73],1
same,normalized growth,[74],1.05
same,normalized growth,"locus YPL241C, strain CIN2, active compounds read low",1.01
same,normalized growth,[75],1.02
same,normalized growth,[76],1.01
same,normalized growth,[77],1.01
same,normalized growth,[78],1.03
same,normalized growth,[79],1.05
